# L3MBTL1 inh: qHTS Assay for the Inhibitors of L3MBTL1 | Lethal(3)malignant brain tumor-like protein 1 (Homo sapiens), Q9Y468 | AlphaScreen L3MBTL1–H3K9me1 peptide binding | Potency, µM (series often up to 57.1 µM), inactives show at the highest dose activity, negative = inhibition, usual class: inhibitors | actives 0.66% (n = 230,000); also: % is scaled to controls: 0 for no effect and ±100 for the full control effect; nearly all actives have a fitted effect of over 60% in size
#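 AlphaScreen proximity signal between nickel-chelate acceptor and streptavidin donor beads (final 10 ug/mL) reports binding of 50 nM L3MBTL1 to 75 nM biotin-H3 K9me1 peptide; complex incubated with compounds 30 min at room temperature; cefsulodin titration as control.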
# Sfp PPTase inh: qHTS Assay for Inhibitors of Bacillus subtilis Sfp phosphopantetheinyl transferase (PPTase). Potency, µM, for inactives: largest response in the series, negative = inhibition, actives largely listed as inhibitors. Biochemical Sfp PPTase activity, qHTS. AID 1490, 2009. actives 3.5% (n = 310,000);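 also: the enzyme is Sfp with the accession as filed and its product quenches rhodamine fluorescence; 0% = enzyme reaction without inhibitor and -100% = no enzyme wells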
#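 Sfp 15 nM + cpd, 15 min RT; start w/ rhodamine-CoA 5 uM, BHQ-2-YbbR 12.5 uM (final); 50 mM Hepes pH 7.6, 10 mM MgCl2, 0.01% NP-40, 0.01% BSA; read 525/598 nm at 0 and 30 min.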
# G9a block: qHTS Assay for Inhibitors of Histone Lysine Methyltransferase G9a; Histone-lysine N-methyltransferase EHMT2 (Homo sapiens), Q96KQ7; G9a H3K9 monomethylation, AlphaScreen, 2 h; Potency, µM (doses to about 102 µM), without a hit: at the top dose activity, negative = inhibition, most hits filed as inhibitors; actives 8.8% (n = 350,000); also: % is scaled to controls: 0 for no effect and ±100 for the full control effect; nearly all actives have a fitted effect of over 75% in size
# Target sequence (Q96KQ7 913-1193 limits assumed): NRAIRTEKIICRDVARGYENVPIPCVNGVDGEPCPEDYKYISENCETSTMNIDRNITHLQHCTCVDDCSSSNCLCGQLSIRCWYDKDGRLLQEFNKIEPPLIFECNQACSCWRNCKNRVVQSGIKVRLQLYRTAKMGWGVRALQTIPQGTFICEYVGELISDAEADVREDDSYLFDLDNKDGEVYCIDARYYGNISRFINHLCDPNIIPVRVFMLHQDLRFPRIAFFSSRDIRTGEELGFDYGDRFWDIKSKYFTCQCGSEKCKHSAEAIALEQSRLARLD
#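 AlphaScreen detection with an anti-monomethyl H3K9 antibody quantified product after a 2 h room-temperature reaction containing 500 nM biotinylated H3K9 peptide, 20 µM SAM and 20 nM enzyme, which had been preincubated 15 min with compound.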
# BAZ2B block: qHTS Assay for Inhibitors of BAZ2B. Bromodomain adjacent to zinc finger domain protein 2B (Homo sapiens), Q9UIF8. AlphaScreen BAZ2B-H3K14Ac peptide displacement. actives 4.4% (n = 360,000). Potency, µM (doses to about 114 µM), for inactives: at the top dose activity change, negative = inhibition, most hits filed as inhibitors. AID 504333, 2011; also: % is scaled to controls: 0 for no effect and ±100 for the full control effect; nearly all actives have a fitted effect of over 60% in size
#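 In this displacement format the biotinylated H3(5-23) peptide acetylated at Lys14 serves as ligand at 50 nM, with BAZ2B at 50 nM in PBS pH 7.4 containing 0.01% Tween-20. Donor and acceptor beads are 10 ug/mL final.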
# JMJD2A Tudor inh: qHTS Assay for Inhibitors of JMJD2A-Tudor Domain; actives 4.4% (n = 390,000); Lysine-specific demethylase 4A (Homo sapiens), O75164; AlphaScreen JMJD2A-Tudor / H3K4me3 peptide binding; Potency, µM (doses to about 114 µM), for inactives: at the top dose activity change, negative = inhibition, usual class: inhibitors; also: % is scaled to controls: 0 for no effect and ±100 for the full control effect; nearly all actives have a fitted effect of over 50% in size
# HP1b binding inh: HTS for Inhibitors of HP1-beta Chromodomain Interactions with Methylated Histone Tails. Chromobox protein homolog 1 (Homo sapiens), P83916. AlphaScreen HP1-beta / biotin-H3K9me3 peptide binding. Potency, µM (highest dose often 114 µM), without a hit: at the highest dose activity change, negative = inhibition, actives largely listed as inhibitors. actives 0.56% (n = 390,000). AID 540317, 2011; also: nearly all actives have a fitted effect of over 70% in size
# Target sequence (P83916 whole entry, looked up): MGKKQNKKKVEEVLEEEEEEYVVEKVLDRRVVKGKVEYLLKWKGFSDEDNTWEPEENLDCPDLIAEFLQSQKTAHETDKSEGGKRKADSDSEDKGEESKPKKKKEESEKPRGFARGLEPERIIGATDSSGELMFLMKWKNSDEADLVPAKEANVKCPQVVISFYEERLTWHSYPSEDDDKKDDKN
#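 AlphaScreen: HP1-beta (50 nM) preformed 30 min with biotin-H3(1-18)K9me3 peptide (50 nM) in PBS pH 7.4, 0.01% Tween-20. Compound added for 30 min at RT, then streptavidin donor/nickel chelate acceptor beads (10 ug/mL) for 30 min.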
# Active calls of the source: *; ? = inconclusive; / = not tested or not shown; [ ] = dose if it differs, or a comment. In the library only some 12% were active in any assay of this set; here they are far more common. Calls follow the shape of the dose curve; as a rule, active = well fitted curve in the direction sought with a large enough effect; inconclusive = small, poorly fitted or top-dose-only effect, or another doubt; inactive = no such curve, though single readings can be large; an effect the other way counts as inactive or inconclusive. Potency is read from the fitted curve at half-maximal effect.
SMILES,L3MBTL1 inh,Sfp PPTase inh,G9a block,BAZ2B block,JMJD2A Tudor inh,HP1b binding inh
CCOc1ccc(Nc2cc(=O)oc3ccccc23)cc1,-3%,9%,14%,71µM*,-15%,19%
Cc1ccc(S(=O)(=O)N2CCN(C(=O)CSc3nnc(C)c(=O)[nH]3)CC2)cc1,-12%,-11%,56µM*,2%,-20%,46%
COc1ccc(/C(O)=C2/C(=O)C(=O)N(c3ccccn3)C2c2ccc(OC)cc2)cc1 (stereo not given),/,16%,?,-17%,-19%,20%
COC(CNC(=O)C1CCN(C(=O)c2cc3oc(C)cc3n2Cc2c(F)cccc2Cl)CC1)OC,/,45µM*,32µM*,-11%,-9%,13%
S=C(NCc1ccc(Cl)cc1)Nc1ccccc1Cl,8%,4%,29%[59 µM],-2%,2%,39%
O=C(N[C@@H]1c2ccccc2CC[C@@H]1OCc1ccccc1)c1ccc(-c2ccccc2)cc1,7%,/,/,/,-1%,62%
CC(C)CC(NC(=O)CC12CC3CC(CC(C3)C1)C2)C(=O)NC1=NCCS1 (stereo not given),2%,17%,/,5%,22µM*,4%
Cc1ccc(C2CC(=O)Oc3cc(C)c(Cl)c(C)c32)cc1 (stereo not given),/,-17%,101%,/,/,/
COC(=O)C1=C(C)N(C)C(=O)/C1=C\c1cccs1,-10%,9%,?,?,?,?
O=C(O)c1ccc(/C=N\Nc2ccc(S(=O)(=O)N3CCOCC3)cc2[N+](=O)[O-])cc1,-1%,4%,50µM*,?,?,-1%
O=C(Cc1ccc(F)cc1)NCCc1csc(-c2ccc(C(F)(F)F)cc2)n1,/,/,-1%[59 µM],-5%,-8%,14%[57 µM]
CCCN(CCc1cccs1)[C@H]1CCc2c(O)cccc2C1,/,-2%,-33%[12.7 µM],/,/,/
CCOC(=O)C(O)(NC(=O)c1cccnc1)C(F)(F)F (stereo not given),/,8%,?,-31%,8%,52%
COc1ccc2c(c1OC)C(Cc1ccccc1)N1CCc3cc4c(cc3C1=C2)OCO4 (stereo not given),/,50µM*,/,/,/,/
C=CCn1c(C)cc(C(=O)COC(=O)c2cncc(Br)c2)c1C,-23%,/,3.2µM*,?,?,-6%
Cc1c2c(c(C)n1C)C(C(=O)NC1CCCCC1)N(Cc1ccccc1)C2=O (stereo not given),/,13%,50µM*,/,-10%,12%
FC(F)(F)c1ccc(C2[C@H]3CN(Cc4ccc(-c5ccccc5)cc4)[C@H](c4ccccc4)C34CC2(c2cccnc2)C4)cc1 (stereo not given in full),/,13%,13%[12.7 µM],-2%,-24%,52%
COc1ccc(N2CCN(C3CCCN(C(=O)c4cccc(C)n4)C3)CC2)cc1 (stereo not given),/,9%,50µM*,-2%,3%,14%
O=C(COc1ccc2c(c1)OCO2)Nc1nnc(Cc2ccccc2)s1,/,-91%,18µM*,-9%,-16%,?
O=c1c2c(-c3ccccc3)csc2nc2c3ccccc3c(NCCN3CCOCC3)nn12,16%,35µM*,?,-18%,-26%,34%
Cc1ccc(C2C(C(=O)c3sc(C)nc3C)=C(O)C(=O)N2CCN(C)C)o1 (stereo not given),-1%,?,45µM*,13%,-31%,10%
CCCCCCNC(=O)Nc1ccc(S(=O)(=O)Nc2ccc(CCNC[C@H](O)COc3ccc(O)cc3)cc2)cc1,/,25µM*,/,/,/,/
O=C(CCN1C(=O)/C(=C/c2ccccc2F)SC1=S)NCCCn1ccnc1,/,-12%,/,40µM*,?,-7%
O=C(/C=C/Nc1ccc(F)cc1Br)c1ccccc1,5%,27%,-5%,-3%,-21%,23%
Cc1ccc(S(=O)(=O)CS(=O)(=O)c2ccc(C)cc2)cc1,/,/,/,/,-3%,52%
SMILES,L3MBTL1 inh,Sfp PPTase inh,G9a block,BAZ2B block,JMJD2A Tudor inh,HP1b binding inh
C=C(C)CCC1(C)NC(=O)N(c2ccccc2)N1 (stereo not given),-14%,-9%,?,-19%,-2%,26%
C=CCNc1nnc(Cc2ccc(C(C)C)cc2)c(=O)[nH]1,/,-3%,-8%,?,56µM*,-8%
Cc1[nH]c(=O)[nH]c(=O)c1NC(=O)c1sc2nc3c(C)cccc3cc2c1N,-2%,-27%,10µM*,-10%,-21%,22%
Cc1nn(CCC#N)c(N)c1C1(O)C(=O)Nc2c(Cl)cc(Cl)cc21 (stereo not given),?,5%,-6%,20%,-15%,25%
O=C(CCc1nc2ccccc2s1)OCc1ccccc1,48%,-2%,39%[59 µM],86%,26%,284%
O=C(CSc1nnc(SCc2cccc3ccccc23)s1)N=Nc1c(O)[nH]c2ccccc12,-20%,11%,?,50µM*,/,/
Nc1nc(NCc2ccc(F)cc2)c2[nH]cnc2n1,/,/,/,/,-11%,33%
O=C(Nc1ccc2oc(-c3cccc4c(Br)cccc34)nc2c1)c1ccc(Br)cc1,/,/,-32%[59 µM],-1%,-3%,20%
O=C1CC2(CCCC2)C(=O)N1CN1CCN(S(=O)(=O)c2ccc(Cl)c(Cl)c2)CC1,1%,/,7%[12.7 µM],-19%,-1%,37%
O=C1c2ccccc2NC(c2ccc(O)c(O)c2)N1c1ccccc1Cl (stereo not given),/,2%,45µM*,40µM*,-18%,-5%
Cc1ccc(CNCc2ccccc2Cl)s1,/,/,-15%[59 µM],4%,21%,57%
O=C(O)C(c1ccccc1)N1C(=O)/C(=C\c2ccc(-c3ccc(Br)cc3)o2)SC1=S (stereo not given),/,-23%,40µM*,20µM*,20µM*,?
Cc1ccc(-n2c(=O)c3c(c4cc(C)ccc4n3C)n(CC(=O)NCc3ccccc3)c2=O)cc1,/,/,-15%[59 µM],0%,-15%,13%
O=C(Nc1ccccc1C(=O)N1CCCC1)c1ccc(Cl)c([N+](=O)[O-])c1,31%,2%,/,-18%,-1%,14%
Cc1ccc(CNCc2cn[nH]c2-c2ccc(C)cc2)cc1,/,/,/,/,-17%,24%
COc1ccc2c3c1O[C@H]1C[C@H](O)C=C[C@@]31CCN(C)C2,/,7%,/,/,/,/
O=C(COC(=O)C1CCCCC1)Nc1ccccc1OC(F)F,21%,-2%,56%,/,11µM*,6%
CCCCCCCCCCCCCCCCCCNc1ccn(C2OC(COP(=O)(O)OCC3OC(n4cc(F)c(=O)[nH]c4=O)CC3O)C(O)C2O)c(=O)n1 (stereo not given),/,/,/,/,56µM*,-15%
